For five compounds, composite z-score and z-score results are on record in PubChem BioAssay.

Molecules are shown by their SMILES. Calls of active or inactive are those of the source.

Assay [1] is described as follows: small molecules captured by biotinylated probe aFSTL3 – biochemical, small-molecule microarray, fluorescence 635/667, stem cell growth factor project, primary screen (AID 1064).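 Further: measures binding of the biotinylated anti-FSTL3 antibody to printed compounds.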 The following applies: higher = more signal.
Assay [2] is described as follows: binders from COS7 lysate, DM2A8 probe, primary screen, torsin A project, cell lysate, small-molecule microarray, fluorescence 635/667 (AID 1065). The note with it: higher = more signal, COS7 lysate expressing mutant human TOR1A.
Assay [3] is described as follows: small molecules captured by biotinylated probe aFGF2 – biochemical, small-molecule microarray, fluorescence 635/667, stem cell growth factor project, primary screen (AID 1067).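 Further: measures binding of biotinylated aFGF2 protein to printed compounds on slides; z-score merges feature fluorescence and signal-to-noise across triplicate slides.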 The following applies: higher = more signal.
Assay [4] is described as follows: small molecules captured by biotinylated probe aFGF10 – biochemical, small-molecule microarray, fluorescence 635/667, stem cell growth factor project, primary screen (AID 1071).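 Further: score merges 667 nm spot intensity and signal to noise from triplicate slides.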 The following applies: higher = more signal.
Assay [5] addresses Neurogenic locus notch homolog protein 2 (Homo sapiens) (UniProt Q04721). Nature of the assay: small molecules binding Notch2 protein – biochemical, small-molecule microarray, 635 nm fluorescence, stem cell growth factors, primary screen (AID 1073). The following applies: higher = more signal.
The target of assay [6] is Pro-neuregulin-1, membrane-bound isoform (Homo sapiens) (UniProt Q02297). As to the kind of experiment: small molecules binding neuregulin-1 protein – biochemical, small-molecule microarray, fluorescence 635/667, psychiatric disease protein project, primary screen (AID 1075).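 Further: score combines 667 nm spot fluorescence with signal to noise.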 The note with it: NRG1 binding, 635 nm fluorescence, higher = more signal.
The subject of assay [7] is Neuregulin-1 EGF-like domain. As to the kind of experiment: small molecules binding NRG1 EGF domain – biochemical, small-molecule microarray, 635 nm fluorescence, primary screen (AID 1081).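 Further: binding of the protein to compounds printed on small-molecule microarray slides.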 The following applies: higher = more signal.
Assay [8] can be described thus: FRG1 expression reporter modulators in myotubes – cell-based, C2C12 myotubes, firefly/Renilla luciferase, luminescence, FRG1 inhibition for FSHD, primary screen (AID 1084). The following applies: FRG1 promoter luciferase, higher = more signal, called active from +8 up or from −8 down.
A short description of assay [9]: small molecules captured by biotinylated probe aFST – biochemical, small-molecule microarray, fluorescence 635/667, stem cell growth factor project, primary screen (AID 1086).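 Further: score merges 667 nm fluorescence with signal-to-noise of each printed compound spot.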 The following applies: higher = more signal.
Assay [10] can be described thus: binders of probe aHhip on microarray, primary screen, stem cell growth factor project, biochemical, small-molecule microarray, fluorescence 635/667 (AID 1087).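 Further: score merges spot fluorescence at 667nm with spot signal to noise ratio.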 The note with it: higher = more signal.
For assay [11], the system named is PRMT1 (protein arginine N-methyltransferase 1). Nature of the assay: small molecules binding arginine methyltransferase PRMT1 – biochemical, small-molecule microarray, 635 nm fluorescence, primary screen (AID 1088).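 Further: binding of Prmt1 protein to compounds spotted on small-molecule microarray slides.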 The following applies: higher = more signal.
Assay [12] in a line: growth effects on S. cerevisiae YJM789 – YJM789 clinical isolate, OD600, 24 h, basal, primary screen (AID 1089).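 Further: growth of clinical yeast isolate S. cerevisiae YJM 789 seeded 1000 cells per well; test concentration not given here.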 The following applies: higher = more signal, called active from +8 up or from −8 down.
A short description of assay [13]: S. pombe growth modifiers, basal conditions – strain 972, OD600, 24 h, no modulator, primary screen (AID 1090).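 Further: basal condition with compound alone and no growth modifier present; test concentration not given here.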 The following applies: S. pombe 972 growth, higher = more signal, called active from +8 up or from −8 down.
Assay [14] in a line: budding yeast growth modifiers under rapamycin – strain BY4716, OD600, 96 h, primary screen (AID 1091). Further: test concentration not given here. The note with it: S. cerevisiae BY4716 + rapamycin, higher = more signal, called active from +8 up or from −8 down.
In assay [15] the target is Torsin-1A-interacting protein 2 (Homo sapiens) (UniProt Q8NFQ8). As to the kind of experiment: small molecules binding lysate-expressed LULL1 – cell lysate, human LULL1 lysate, 635/667 nm fluorescence, primary screen (AID 1092).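 Further: score merges per-feature 667 nm fluorescence with signal-to-noise.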 The following applies: small-molecule microarray, hLULL1 lysate binding, 635 nm fluorescence; higher = more signal.
Assay [16] can be described thus: optical density change of DRC41 E. coli – strain DRC41, OD650, 24 h, E. coli filamentation project, primary screen (AID 1093).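 Further: MC1000 strain lacking acrAB efflux and sulA so SOS filamentation is blocked; test concentration not given here.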 The note with it: E. coli DRC41 growth, higher = more signal, called active from +8 up or from −8 down.
A short description of assay [17]: probe aLefty2 binding to arrayed compounds – biochemical, biotinylated probe, 635/667 nm fluorescence, primary screen (AID 1094).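 Further: score merges spot fluorescence near 667 nm with spot signal-to-noise ratio.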 The note with it: small-molecule microarray, higher = more signal.
Assay [18] has as its system Noggin (protein binding on small-molecule microarray). As to the kind of experiment: small molecules binding Noggin protein – biochemical, 635/667 nm fluorescence, primary screen (AID 1095).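 Further: score merges 667 nm feature fluorescence with signal to noise over triplicate slides.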 The following applies: 635 nm fluorescence, higher = more signal.
Assay [19] concerns the target Neurogenic locus notch homolog protein 3 (Homo sapiens) (UniProt Q9UM47). As to the kind of experiment: small molecules binding NOTCH3 protein – biochemical, 635/667 nm fluorescence, primary screen (AID 1096). The note with it: small-molecule microarray, 635 nm fluorescence, higher = more signal.
The nature of assay [20]: probe aEGFR binding to arrayed compounds – biochemical, biotinylated probe, 635/667 nm fluorescence, primary screen (AID 1097).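 Further: probe is a biotinylated anti-EGFR antibody binding compounds printed on slides; score combines fluorescence near 667 nm and signal to noise of each spot.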 The note with it: small-molecule microarray, higher = more signal.

Torsin-1A-interacting protein 2 (Homo sapiens), sequence (Q8NFQ8 whole entry, looked up): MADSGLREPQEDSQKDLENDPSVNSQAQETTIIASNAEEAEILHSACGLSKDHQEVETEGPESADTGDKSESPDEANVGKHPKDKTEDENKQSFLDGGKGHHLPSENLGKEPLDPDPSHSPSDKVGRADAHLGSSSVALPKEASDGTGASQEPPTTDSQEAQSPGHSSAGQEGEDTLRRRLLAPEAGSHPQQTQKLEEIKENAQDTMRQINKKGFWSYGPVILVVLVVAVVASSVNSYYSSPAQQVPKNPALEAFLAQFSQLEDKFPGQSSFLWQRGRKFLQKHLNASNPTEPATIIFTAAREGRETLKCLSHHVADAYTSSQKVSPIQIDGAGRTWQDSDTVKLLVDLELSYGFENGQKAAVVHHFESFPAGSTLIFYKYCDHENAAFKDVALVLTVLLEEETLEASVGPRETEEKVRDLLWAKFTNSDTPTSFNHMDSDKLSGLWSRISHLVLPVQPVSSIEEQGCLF
Neurogenic locus notch homolog protein 3 (Homo sapiens), sequence (Q9UM47 whole entry, looked up): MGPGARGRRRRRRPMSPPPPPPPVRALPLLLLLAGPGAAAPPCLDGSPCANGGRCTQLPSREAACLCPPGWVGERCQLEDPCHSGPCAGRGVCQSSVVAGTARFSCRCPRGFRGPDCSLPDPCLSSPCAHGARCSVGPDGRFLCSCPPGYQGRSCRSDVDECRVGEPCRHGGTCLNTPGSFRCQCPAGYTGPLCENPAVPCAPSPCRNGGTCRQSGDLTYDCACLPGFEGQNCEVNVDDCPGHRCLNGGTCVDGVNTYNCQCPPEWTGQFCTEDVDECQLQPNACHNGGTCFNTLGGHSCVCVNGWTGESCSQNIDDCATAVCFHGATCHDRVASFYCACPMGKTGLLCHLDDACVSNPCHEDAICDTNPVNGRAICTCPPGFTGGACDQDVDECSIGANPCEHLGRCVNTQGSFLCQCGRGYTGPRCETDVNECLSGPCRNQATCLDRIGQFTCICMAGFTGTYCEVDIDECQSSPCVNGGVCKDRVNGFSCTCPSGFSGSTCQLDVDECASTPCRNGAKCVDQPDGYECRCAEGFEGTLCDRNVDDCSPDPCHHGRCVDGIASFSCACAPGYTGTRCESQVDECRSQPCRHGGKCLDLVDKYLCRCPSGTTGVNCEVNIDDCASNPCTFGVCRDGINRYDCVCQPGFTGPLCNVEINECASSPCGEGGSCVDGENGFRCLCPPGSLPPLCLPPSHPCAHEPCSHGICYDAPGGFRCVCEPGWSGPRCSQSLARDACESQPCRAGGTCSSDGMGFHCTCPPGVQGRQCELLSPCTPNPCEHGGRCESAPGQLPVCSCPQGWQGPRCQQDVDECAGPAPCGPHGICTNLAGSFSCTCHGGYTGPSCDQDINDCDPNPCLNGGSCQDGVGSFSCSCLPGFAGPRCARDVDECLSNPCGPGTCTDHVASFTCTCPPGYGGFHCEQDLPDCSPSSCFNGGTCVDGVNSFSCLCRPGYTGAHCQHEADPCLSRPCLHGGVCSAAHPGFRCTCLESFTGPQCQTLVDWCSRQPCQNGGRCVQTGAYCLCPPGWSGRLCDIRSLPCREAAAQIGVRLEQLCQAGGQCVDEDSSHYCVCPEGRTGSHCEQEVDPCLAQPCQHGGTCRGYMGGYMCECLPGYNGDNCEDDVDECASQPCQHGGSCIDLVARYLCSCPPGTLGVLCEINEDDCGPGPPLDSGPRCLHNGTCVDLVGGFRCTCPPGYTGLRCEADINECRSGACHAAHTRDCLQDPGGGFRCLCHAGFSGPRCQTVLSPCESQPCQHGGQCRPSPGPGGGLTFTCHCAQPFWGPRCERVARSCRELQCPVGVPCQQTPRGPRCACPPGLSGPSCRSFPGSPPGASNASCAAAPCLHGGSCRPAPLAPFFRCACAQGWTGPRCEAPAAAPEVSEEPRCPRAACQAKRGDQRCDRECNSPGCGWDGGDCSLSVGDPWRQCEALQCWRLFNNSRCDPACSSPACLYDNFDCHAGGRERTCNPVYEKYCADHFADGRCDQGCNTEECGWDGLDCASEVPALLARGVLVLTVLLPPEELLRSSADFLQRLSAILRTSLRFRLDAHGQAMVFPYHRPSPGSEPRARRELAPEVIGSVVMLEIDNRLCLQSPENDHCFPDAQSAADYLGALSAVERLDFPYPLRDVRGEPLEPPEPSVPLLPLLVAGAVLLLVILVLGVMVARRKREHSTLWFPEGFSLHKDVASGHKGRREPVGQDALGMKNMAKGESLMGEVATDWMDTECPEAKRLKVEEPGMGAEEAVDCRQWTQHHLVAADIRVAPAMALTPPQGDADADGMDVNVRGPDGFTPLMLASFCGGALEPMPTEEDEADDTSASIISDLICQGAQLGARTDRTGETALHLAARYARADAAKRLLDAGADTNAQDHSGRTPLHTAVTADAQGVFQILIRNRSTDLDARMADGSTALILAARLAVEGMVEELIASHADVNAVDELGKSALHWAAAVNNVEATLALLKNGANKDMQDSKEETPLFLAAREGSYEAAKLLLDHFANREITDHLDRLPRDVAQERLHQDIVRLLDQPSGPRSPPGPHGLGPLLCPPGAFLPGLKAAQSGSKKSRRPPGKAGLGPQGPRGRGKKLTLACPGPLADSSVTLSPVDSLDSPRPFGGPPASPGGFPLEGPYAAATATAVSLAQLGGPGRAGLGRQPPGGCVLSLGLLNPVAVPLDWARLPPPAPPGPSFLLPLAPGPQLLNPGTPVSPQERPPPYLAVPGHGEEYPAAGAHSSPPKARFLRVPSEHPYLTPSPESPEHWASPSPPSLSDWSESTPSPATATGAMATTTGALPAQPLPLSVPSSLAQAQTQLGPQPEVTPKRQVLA
Pro-neuregulin-1, membrane-bound isoform (Homo sapiens), sequence (Q02297 whole entry, looked up, the tested form may be a part, canonical isoform): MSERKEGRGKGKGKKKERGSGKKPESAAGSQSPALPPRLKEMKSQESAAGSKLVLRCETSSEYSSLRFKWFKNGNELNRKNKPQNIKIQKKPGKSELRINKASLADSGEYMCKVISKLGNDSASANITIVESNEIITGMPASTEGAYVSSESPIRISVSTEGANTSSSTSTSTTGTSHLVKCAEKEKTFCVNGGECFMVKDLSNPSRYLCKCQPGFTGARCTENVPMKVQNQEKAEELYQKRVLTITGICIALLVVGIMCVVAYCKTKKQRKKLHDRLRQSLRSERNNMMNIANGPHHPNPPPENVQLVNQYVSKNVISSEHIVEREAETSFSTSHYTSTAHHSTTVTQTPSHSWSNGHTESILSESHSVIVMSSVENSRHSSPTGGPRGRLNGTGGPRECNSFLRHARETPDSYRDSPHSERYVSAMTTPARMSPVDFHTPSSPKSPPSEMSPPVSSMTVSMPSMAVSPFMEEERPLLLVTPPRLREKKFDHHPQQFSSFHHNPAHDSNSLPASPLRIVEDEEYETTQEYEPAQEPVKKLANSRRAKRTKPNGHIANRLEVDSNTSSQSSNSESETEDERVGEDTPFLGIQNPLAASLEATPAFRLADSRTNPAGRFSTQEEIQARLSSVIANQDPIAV

On to `C=C(CCCC)C(=O)CC[C@@H](OC(=O)c1ccccc1-c1ccccc1C(=O)O)c1ccc(OCCO)cc1`, for which the composite z-score in [1] is -0.281; in assay [2], 0.358; in [3] it was -0.128; in [4] it was 0.826; in assay [5], -0.278; in assay [6], 0.529. Moreover, the composite z-score is 0.562 in [7]; 0.135 in [9]; 0.011 in [10]; 1.53 in [11]; 0.259 in assay [15]; -0.0272 in [17]. Moreover, the composite z-score was 0.931 in [18], 0.462 in [19] and -0.0767 in assay [20]. The z-score in assay [8] is -0.109 (inactive); in [12], -0.848 (inactive); in assay [13], -1.57 (inactive); in assay [14], -1.2 (inactive); in [16] it was 0.502 (inactive).

On to `C=C(CCCC)/C(=C/C[C@@H](OC(=O)c1ccncc1)c1ccc(OCCO)cc1)c1cc(C(=O)OC)ccc1OC`, for which the composite z-score in assay [1] is -0.356; in [2], 0.807; in assay [3], -0.129; in assay [4], 0.63; in [5] it was -0.0009; in assay [6] it was 0.382. The composite z-score in [7] was 1.01; in assay [9], -0.0132; in assay [10] it was -0.217; in assay [11] it was 1.53; in assay [15], 1.66; in assay [17], -0.166. Further, the composite z-score was 0.874 in [18], 0.975 in assay [19] and -0.12 in [20]. The z-score in assay [8] was 5.07 (inactive); in [12], 0.594 (inactive); in [13], 0.199 (inactive); in assay [14], 0.279 (inactive); in assay [16] it was 0.22 (inactive).

`NC(=O)NCC#Cc1ccc2c(c1)[C@]1(C(=O)N2)[C@H](C(N)=O)[C@H]2C(=O)O[C@H](c3ccccc3)[C@H](c3ccccc3)N2[C@@H]1c1ccc(O)cc1`: the composite z-score in assay [1] is 1.41; in assay [2], -0.0275; in assay [3], -0.0413; in [4] it was -0.166; in assay [5], -0.723; in [6], 1.14. Also, the composite z-score is -0.22 in assay [7]; 0.752 in assay [9]; 1.15 in [10]; 0.317 in [11]; 3.6 in [15]; 0.411 in [17]. Further, the composite z-score was 0.544 in [18], -0.382 in assay [19] and -0.413 in assay [20]. In addition, the z-score was -0.0861 (inactive) in assay [8]; -0.989 (inactive) in [12]; -0.434 (inactive) in assay [13]; -0.07 (inactive) in assay [14]; 0.792 (inactive) in assay [16].

In the case of `CC(C)C[C@@H]1NC(=O)[C@H](C(C)C)NC(=O)[C@@]23C(=O)N[C@@H](Cc4ccccc4)C2[C@H](C)[C@@]2(C)O[C@H]2C3/C=C/CC/C=C/CNC1=O` (stereo not given in full), the composite z-score in assay [1] was -0.368; in assay [2], 0.0032; in assay [3] it was -0.144; in assay [4], 0.518; in [5], 0.729; in assay [6], 0.133. For the same compound, the composite z-score in assay [7] was 1.02; in assay [9] it was 0.0815; in assay [10] it was -0.0061; in assay [11] it was 1.55; in [15], 2.27; in [17], -0.0346. The composite z-score in [18] is 0.782; in assay [19] it was 1.03; in [20] it was -0.096. For the same compound, the z-score in assay [8] was -0.537 (inactive); in assay [12], -0.0106 (inactive); in assay [13] it was -0.328 (inactive); in assay [14], -0.522 (inactive); in assay [16] it was -0.215 (inactive).

As to `COc1cc2c(cc1O)C(c1cccs1)N(C)CC2` (stereo not given), the composite z-score in assay [1] is -0.101; in assay [2], -0.493; in assay [3], -0.201; in assay [4] it was -0.143; in [5], -0.521; in assay [6], -0.714. The composite z-score in assay [7] was -0.31; in assay [9], -0.166; in assay [10], -0.0994; in assay [11] it was -0.414; in [15] it was -0.849; in assay [17] it was -0.0943. Moreover, the composite z-score was -0.428 in assay [18], -0.0102 in assay [19] and -0.151 in [20]. In addition, the z-score in [8] is 0.52 (inactive); in [12] it was 0.213 (inactive); in assay [13] it was 1.07 (inactive); in assay [14], -2.13 (inactive); in assay [16], 0.841 (inactive).
